Reference: PubChem BioAssay

Molecular target: Fibroblast growth factor 10 (Homo sapiens) (UniProt O15520)
Assay: compounds binding fibroblast growth factor 10 – biochemical, small-molecule microarray, 635 nm fluorescence, primary screen (AID 1102)
Conditions: FGF10 binding, fluorescence 635 nm, higher = more signal

Sequence of Fibroblast growth factor 10 (Homo sapiens) (O15520 whole entry, looked up): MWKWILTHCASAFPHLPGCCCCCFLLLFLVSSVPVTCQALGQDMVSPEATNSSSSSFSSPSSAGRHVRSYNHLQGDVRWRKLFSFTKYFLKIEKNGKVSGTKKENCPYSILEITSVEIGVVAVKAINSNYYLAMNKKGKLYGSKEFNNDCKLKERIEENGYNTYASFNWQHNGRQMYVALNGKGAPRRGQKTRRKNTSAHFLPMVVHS

**Q.** Which composite z-score does the source give for `COC(=O)[C@H](C)NC(=O)CCC1CC(OC(=O)NCCc2ccc(F)cc2)CC2(CCCC(COC(=O)NCC3CCCCC3)O2)O1` (stereo partly specified) here?
**A.** 0.938

**Q.** For `COc1ccc2c(c1)O[C@@H](c1cccc(C(F)(F)F)c1)[C@H](O)C2=O`, which composite z-score is on record?
**A.** 0.213

**Q.** How did the composite z-score turn out when `CCOC(=O)[C@H](Cc1ccccc1)NC(=O)CCC1CC(OC(=O)NCc2ccc3c(c2)OCO3)CC2(CCCC(COC(=O)NCCOc3ccccc3)O2)O1` (stereo partly specified) was run?
**A.** 0.881

**Q.** With `CC(=O)OC[C@H]1O[C@@H](ON=C(C)C)[C@H](OC(C)=O)[C@@H](OC(C)=O)[C@@H]1OC(C)=O` as the molecule, how does the composite z-score read?
**A.** -0.527

**Q.** With `CCOC(=O)[C@H](Cc1ccccc1)NC(=O)CCC1CC(OC(=O)NCc2ccc3c(c2)OCO3)CC2(CCCC(COC(=O)NCCc3ccc(Cl)cc3)O2)O1` (stereo partly specified) as the molecule, how does the composite z-score read?
**A.** 0.471

**Q.** For `O=C1C=C[C@@H](O)[C@@H]2[C@@H]3C(=O)N(Cc4ccccc4)C(=O)[C@@H]3CC[C@@H]12`, which composite z-score is on record?
**A.** 0.659

**Q.** How did the composite z-score turn out when `COC(=O)C1=C(C)N(Cc2ccccc2)C2=C3C(=O)OCC[C@@H]3[C@@](O)(C(=O)OC)C(=O)N2[C@@H]1c1ccccc1` was run?
**A.** 0.325

**Q.** `CCCNC(=O)OC[C@H]1O[C@H](CCON=C[C@@H](NS(=O)(=O)c2ccc(C)cc2)[C@H](C)C=CCC(=O)OC)C=C[C@@H]1Oc1ccc(OC)cc1` was tested. Which composite z-score did it give?
**A.** -0.0511

**Q.** With `CC=CC1=C(CO)[C@H](O)[C@H]2O[C@H]2[C@@H]1O` as the molecule, how does the composite z-score read?
**A.** 0.733

**Q.** Which composite z-score does the source give for `COc1ccc(O[C@H]2C=C[C@@H](C#Cc3ccccc3)O[C@@H]2CO)cc1` here?
**A.** 0.535

**Q.** For `COC(=O)[C@@H]1CC[C@H](C)[C@@H](c2ccc(C)cc2)N1C(=O)c1ccc(C=NOC[C@H]2O[C@H](c3ccccc3)C=C[C@@H]2Oc2ccc(OC)cc2)cc1`, which composite z-score is on record?
**A.** 0.3

**Q.** `CON=C1c2cc(OC)ccc2O[C@H](c2cccc(OC)c2)[C@H]1O` was tested. Which composite z-score did it give?
**A.** 0.934

**Q.** How did the composite z-score turn out when `C[C@@H]1CC[C@H]2C(=O)OC(Cc3ccccc3)CN2[C@H]1c1ccc(Br)cc1` (stereo partly specified) was run?
**A.** 0.524

**Q.** With `C=CCOCC1CN2[C@@H](CC[C@@H](C)[C@@H]2c2ccc(Br)cc2)C(=O)O1` (stereo partly specified) as the molecule, how does the composite z-score read?
**A.** -0.342

**Q.** For `COc1ccc(COC(=O)NN=C2C[C@@H](O)[C@@H](O)[C@@H]3[C@@H]4C(=O)N(Cc5ccccc5)C(=O)[C@@H]4CC[C@@H]23)cc1`, which composite z-score is on record?
**A.** 0.193

**Q.** How did the composite z-score turn out when `COC(=O)[C@H](C)NC(=O)CCC1CC(OC(=O)NCCc2ccc(F)cc2)CC2(CCCC(COC(=O)NCCOc3ccccc3)O2)O1` (stereo partly specified) was run?
**A.** 0.762

**Q.** How did the composite z-score turn out when `COC(=O)[C@H](C)NC(=O)CCC1CC(OC(=O)NCCc2ccc(F)cc2)CC2(CCCC(COC(=O)NCCc3ccccc3OC)O2)O1` (stereo partly specified) was run?
**A.** 1.11

**Q.** With `CCOC(=O)[C@H](CC(C)C)NC(=O)CCC1CC(OC(=O)NCc2ccc3c(c2)OCO3)CC2(CCCC(COC(=O)NCCC(C)C)O2)O1` (stereo partly specified) as the molecule, how does the composite z-score read?
**A.** 0.136

**Q.** With `C=C(C)C(=O)OC[C@H]1CN2[C@@H](CC[C@@H](C)[C@@H]2c2ccc(Br)cc2)C(=O)O1` as the molecule, how does the composite z-score read?
**A.** 0.261

**Q.** For `CO[C@@H]1COC(=O)[C@H](COCc2ccccc2)NC(=O)CC=C[C@@H](C)[C@H](OC)COC(=O)[C@@H](C)NC(=O)CC=C[C@H]1C`, which composite z-score is on record?
**A.** 0.0278

**Q.** How did the composite z-score turn out when `O=C1C[C@H](c2ccccc2)[C@H](c2ccc(Br)cc2)O1` was run?
**A.** 0.193

**Q.** How did the composite z-score turn out when `CC(CCN1CCCc2nc(C)c(C)cc21)=NO[C@H](C)c1cn([C@H](CO)Cc2ccccc2)nn1` was run?
**A.** 0.59

**Q.** With `COC(=O)[C@@H]1CC[C@H](C)[C@@H](c2ccc(Br)cc2)N1C(=O)C(F)(F)F` as the molecule, how does the composite z-score read?
**A.** -0.329

**Q.** For `CC(CCN1CCCc2nc(C)c(C)cc21)=NOC[C@@H](O)COCc1ccco1`, which composite z-score is on record?
**A.** 1.56

**Q.** For `C#CCCCON=C1C[C@@H](O)[C@@H](O)[C@@H]2[C@@H]3C(=O)N([C@@H](C)c4ccccc4)C(=O)[C@@H]3CC[C@@H]12`, which composite z-score is on record?
**A.** -0.723

**Q.** With `O=C1C2=CC[C@H]3C(=O)N(Cc4ccccc4)C(=O)[C@H]3[C@H]2[C@H](O)[C@@H]2O[C@H]12` as the molecule, how does the composite z-score read?
**A.** 0.0121

**Q.** With `CC(CCC(=O)OC[C@H]1O[C@H](C#Cc2ccccc2)C=C[C@@H]1Oc1ccc(C)cc1)=NOC(C)CN1CCCCc2nc(C)c(C)cc21` (stereo partly specified) as the molecule, how does the composite z-score read?
**A.** 0.0616

**Q.** Which composite z-score does the source give for `CCOC(=O)NN=C1C[C@@H](O)[C@@H](O)[C@@H]2[C@@H]3C(=O)N(CC)C(=O)[C@@H]3CC[C@H]12` here?
**A.** 0.125

**Q.** `CON=C(C)CCN1CCCCc2nc(C)c(C)cc21` was tested. Which composite z-score did it give?
**A.** 0.443

**Q.** `CO[C@@H](C1CCCCC1)[C@@H](C)[C@H](OCc1cccc(Br)c1)[C@@H](C)CO` was tested. Which composite z-score did it give?
**A.** 0.512

**Q.** With `O=C1CCCC=C1C(O)COCc1ccccc1` (stereo unspecified) as the molecule, how does the composite z-score read?
**A.** -0.146

**Q.** Which composite z-score does the source give for `C=CC[C@@H]1C=C[C@H](ON=CC[C@@H]2C=C[C@H](OC(C)=O)[C@@H](COC(C)=O)O2)[C@@H](CO)O1` here?
**A.** 0.262

**Q.** `C[C@]12CCC3c4ccc(OCC5CO5)cc4CCC3C1CC[C@@H]2O` (stereo partly specified) was tested. Which composite z-score did it give?
**A.** 0.457

**Q.** How did the composite z-score turn out when `COC(=O)[C@@H]1CC[C@H](C)[C@@H](c2ccc(Br)cc2)N1C[C@@H](O)CN=[N+]=[N-]` was run?
**A.** 0.189

**Q.** How did the composite z-score turn out when `O=C1CCCC=C1C(O)C1CCCCC1` (stereo unspecified) was run?
**A.** 0.42

**Q.** For `CCOC(=O)[C@H](CC(C)C)NC(=O)CCC1CC(OC(=O)NCc2ccc3c(c2)OCO3)CC2(CCCC(COC(=O)NCCc3ccccc3OC)O2)O1` (stereo partly specified), which composite z-score is on record?
**A.** 0.533
